Assay results published in the supplement of paper PMC7380943.
± gives the standard deviation of the averaged measurements.

Tested on: CLZ3 (HCA2 human fibroblast dual HR-NHEJ reporter)
Experiment: HR repair efficiency (tdTomato+ cells) relative to control (log10 fold); higher = more homologous recombination
Details: 5 µM; doxycycline 0.5 ug/mL
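Also: compound given one day before doxycycline, which switches on I-SceI endonuclease expression to create double-strand breaks within the integrated reporter.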

In order of falling “HR repair efficiency (log10)” value:
1. O=c1c(O[C@@H]2O[C@H](CO)[C@@H](O)[C@H](O)[C@H]2O)c(-c2ccc(O)c(O)c2)oc2cc(O)cc(O)c12 [Isoquercitrin]  0.0777
2. COc1cc([C@@H]2[C@H]3CO[C@@]4(O)C(=O)[C@@H]2C=C([C@H]2Oc5cc(O)cc(O)c5C(=O)[C@@H]2O)[C@@H]34)ccc1O [Silydianin]  0.076 ± 0.0068
3. C=C1C(=O)O[C@@H]2/C=C(\C)CC/C=C(\C)CC[C@@H]12 [Costunolide]  0.07
4. CC(/C=C/C=C(\C)C(=O)O[C@@H]1O[C@H](CO)[C@@H](O)[C@H](O)[C@H]1O)=C\C=C\C=C(C)\C=C\C=C(/C)C(=O)O[C@@H]1O[C@H](CO[C@@H]2O[C@H](CO)[C@@H](O)[C@H](O)[C@H]2O)[C@@H](O)[C@H](O)[C@H]1O [Crocin Ii]  0.0485
5. O=C1C[C@@H](c2ccc(O)c(O)c2)Oc2cc(O)cc(O)c21 [Eriodictyol]  0.0227
6. Oc1cc(O)c2c(c1)O[C@H](c1cc(O)c(O)c(O)c1)[C@H](O)C2 [(-)Epigallocatechin]  -0.0527
7. O=C(/C=C/c1ccc(O[C@@H]2O[C@H](CO)[C@@H](O)[C@H](O)[C@H]2O)cc1)c1ccc(O)cc1O [Isoliquiritin]  -0.0597
8. CC1(C)[C@@H](O[C@H]2O[C@H](C(=O)O)[C@@H](O)[C@H](O)[C@H]2O[C@@H]2O[C@H](C(=O)O)[C@@H](O)[C@H](O)[C@H]2O)CC[C@]2(C)[C@H]3C(=O)C=C4[C@@H]5C[C@@](C)(C(=O)O)CC[C@]5(C)CC[C@@]4(C)[C@]3(C)CC[C@@H]12 [Monoammonium glycyrrhizinate]  -0.0779
